Results from PubChem BioAssay.
Activity calls are given as the source filed them.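 The calls were made as follows, unless noted: active = inhibition at or above 50% at 10 µM; inactive = inhibition below 50%.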

Tests used:
[1] = inhibitors of TNFa-induced NFkB p65 translocation, primary screen, imaging, HUVEC, MLSMR starter and 10KST1 sets (AID 438;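 active = inhibition above 20% together with a positive visual image hit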;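 also: compound added about 3h40 before a 20 min TNFalpha stimulation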;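 as to inhibition: signal is the nuclear over cytoplasmic p65 intensity ratio per well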); conditions: HUVEC TNFa-induced p65 nuclear translocation; cell count: measured here: nuclei count (cytotoxicity indicator), at 2.08 µM; inhibition: at 2 µM, stronger effect = higher value, 0% TNFa-plus-vehicle, 100% no-TNFa wells
[2] = reduction of polyQ htt aggregates in cells – imaging, exon1htt(103Q)mCFP cells, high-content imaging, primary screen (AID 483;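 active = visual image review flags a hit and inhibition of aggregation exceeds 20%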;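 also: compound exposure lasted 3 days before fixation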;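 as to nuclei count: percent of the per-plate median nuclei count of sample wells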); conditions: exon1htt(103Q)mCFP cell line, aggregate imaging, at 2 µM; inhibition of aggregation: stronger effect = higher value; nuclei count: measured here: cell count, toxicity
[3] = endothelial E-selectin expression blockers – imaging, HUVEC, immunofluorescence, MLSMR starter and 10KST1 sets, primary screen (AID 487;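 active = visually confirmed hit in the image check and inhibition above 20%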;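 as to inhibition: signal is fraction of cell area covered by stained E-selectin grains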;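 as to nuclei count: 100% = median nuclei count of all wells on the same plate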); conditions: HUVEC TNFalpha-induced E-selectin immunofluorescence imaging, at 2 µM; inhibition: stronger effect = higher value; nuclei count: measured here: cell number, toxicity
[4] = molecular target: Voltage-gated potassium channel subunit beta-2 (Rattus norvegicus) (UniProt P62483); assay: inhibitors of rat Kvbeta2 reductase activity – biochemical, NADPH fluorescence, primary screen (AID 622;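 active = fluorescence slope higher than the sample average by over 3 SD, cut at about -0.22 in these data, passing the limit was not always enough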;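 also: slope of raw intensity against log time taken from 70 to 1610 s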); conditions: recombinant KvBeta, 4-cyanobenzaldehyde reduction, at 10 µM, stronger effect = higher value
[5] = molecular target: Voltage-gated potassium channel subunit beta-2 (Rattus norvegicus) (UniProt P62483); assay: enhancers of rat Kvbeta2 NADPH turnover – biochemical, NADPH fluorescence, primary screen (AID 623;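 active = NADPH fluorescence slope more negative than the mean of all samples by about 3 SD, 99.7% confidence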;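 also: fluorescence intensity change per second fitted from 20 to 320 s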); conditions: Recombinant KvBeta, NADPH fluorescence decrease slope, 10 min; at 10 µM; stronger effect = lower value
[6] = molecular target: Alpha-2C adrenergic receptor (Homo sapiens) (UniProt P18825); assay: compounds altering alpha2C-coupled GIRK flux – cell-based, HEK293 alpha2C/GIRK1/2, thallium flux, primary screen (AID 624;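 active = fluorescence slope after compound addition differing from the mean of all screened samples at 99.7% confidence, in either direction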;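 also: slope of fluorescence ratio to pre-addition baseline per second over 15 to 24 s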); conditions: thallium flux BTC fluorescence, at 10 µM, actives lie on both sides
[7] = blockers of RIG-like receptor reporter activation – cell-based, Sendai virus stimulus, luciferase, 10K MLSCN set, TLR/RLR signaling modifier project, primary screen (AID 602276); conditions: HEK293 RL24 IRF3 luciferase reporter, at 10 µM, stronger effect = higher value;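 also: firefly luciferase from ISG56 promoter only with Renilla not read in this screen; 0% = Sendai virus plus DMSO and 100% = medium plus DMSO without virus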
[8] = TLR3 IRF3 reporter activation blockers – cell-based, poly I:C stimulus, luciferase, 10K MLSCN set, primary screen (AID 602277;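 active = inhibition of the reporter signal at or above 50%; inactive = inhibition below 50%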); conditions: HEK293-TLR3 RL24 IRF3 luciferase reporter, at 10 µM, stronger effect = higher value

Sequence of Alpha-2C adrenergic receptor (Homo sapiens) (P18825 whole entry, looked up): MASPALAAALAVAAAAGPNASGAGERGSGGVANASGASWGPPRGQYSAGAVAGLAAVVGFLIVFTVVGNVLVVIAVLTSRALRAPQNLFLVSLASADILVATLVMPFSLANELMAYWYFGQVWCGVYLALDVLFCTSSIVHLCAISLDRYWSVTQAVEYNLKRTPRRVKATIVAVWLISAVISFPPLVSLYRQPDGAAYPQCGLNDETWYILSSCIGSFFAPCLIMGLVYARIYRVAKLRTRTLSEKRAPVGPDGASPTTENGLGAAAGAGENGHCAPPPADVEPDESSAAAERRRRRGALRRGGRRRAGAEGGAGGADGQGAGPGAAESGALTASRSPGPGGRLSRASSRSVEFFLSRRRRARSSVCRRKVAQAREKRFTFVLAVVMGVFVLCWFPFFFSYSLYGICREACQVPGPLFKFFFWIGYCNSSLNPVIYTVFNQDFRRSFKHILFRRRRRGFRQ
Sequence of Voltage-gated potassium channel subunit beta-2 (Rattus norvegicus) (P62483 whole entry, looked up): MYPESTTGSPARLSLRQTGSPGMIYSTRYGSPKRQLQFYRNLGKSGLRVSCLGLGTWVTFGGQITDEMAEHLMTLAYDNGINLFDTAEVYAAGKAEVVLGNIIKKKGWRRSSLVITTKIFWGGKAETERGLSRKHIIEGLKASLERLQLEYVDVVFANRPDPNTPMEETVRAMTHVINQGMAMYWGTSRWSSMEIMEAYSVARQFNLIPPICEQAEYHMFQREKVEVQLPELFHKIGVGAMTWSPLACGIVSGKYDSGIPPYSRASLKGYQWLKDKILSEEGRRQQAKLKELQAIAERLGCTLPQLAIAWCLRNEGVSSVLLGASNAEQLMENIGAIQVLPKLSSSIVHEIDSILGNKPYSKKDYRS

SMILES	cell count [1]	inhibition [1]	inhibition of aggregation [2]	nuclei count [2] [%]	inhibition [3]	nuclei count [3] [%]	fluorescence slope [4]	NADPH fluorescence slope [5]	slope [6]	inhibition [7]	inhibition [8]
COc1ccc(-c2ccc(-c3nnn(CC(C)=O)n3)cc2)cc1	277	-6.2% (inactive)	-10.7% (inactive)	111	-65% (inactive)	130	-0.516 (inactive)	-4.2e-05 (inactive)	0.00693 (inactive)	-41% (inactive)	-130% (inactive)
Cc1nc2sc(C(c3ccc(Br)cc3)N3CC(C)OC(C)C3)c(O)n2n1 (centres undefined)	260	-5.4% (inactive)	-0.8% (inactive)	106	-6.9% (inactive)	114	-0.437 (inactive)	-6.3e-05 (inactive)	0.00564 (inactive)	4.21% (inactive)	17.4% (inactive)
C=CCn1c(SCn2nnc3ccccc3c2=O)nnc1-c1ccc(Br)cc1	447	-8.7% (inactive)	6% (inactive)	67.5	-30.7% (inactive)	110	-0.328 (inactive)	-5.6e-05 (inactive)	0.00508 (inactive)	-1.43% (inactive)	-21.1% (inactive)
O=C(CSc1nc(-c2ccccc2)cs1)NCc1ccco1	200	-1.3% (inactive)	0.4% (inactive)	54.4	-32.4% (inactive)	106	-0.511 (inactive)	-3.4e-05 (inactive)	0.00584 (inactive)	-27.5% (inactive)	-55.9% (inactive)
COCCSc1ccccc1C(=O)Nc1nncs1	659	-27.6% (inactive)	-7.4% (inactive)	99.6	-60.7% (inactive)	112	-0.598 (inactive)	-2.1e-05 (inactive)	0.00672 (inactive)	-7.19% (inactive)	2.28% (inactive)
O=C(CSc1nnnn1-c1ccc(Cl)cc1)NC(=O)Nc1ccc2c(c1)OCCO2	336	5.6% (inactive)	19.6% (inactive)	84.7	-86.5% (inactive)	120	-0.429 (inactive)	-3.6e-05 (inactive)	0.00808 (inactive)	-24.8% (inactive)	-57% (inactive)
CS(=O)(=O)N(Cc1ccco1)CC(O)Cn1c2ccccc2c2ccccc21 (centres undefined)	314	3.3% (inactive)	3.9% (inactive)	103	-16.4% (inactive)	97.9	-0.388 (inactive)	1.5e-05 (inactive)	0.00353 (inactive)	13.7% (inactive)	35.1% (inactive)
CCC(C)(C(=O)NC1CCCCC1)N(Cc1ccco1)C(=O)c1ccc2c(c1)OCO2 (centres undefined)	593	-9.3% (inactive)	-2.7% (inactive)	80.7	25.6% (inactive)	95.5	-0.423 (inactive)	-7.4e-06 (inactive)	0.00563 (inactive)	21.1% (inactive)	49.5% (inactive)
CCC1(C)Cc2c(C#N)c(N)n(N)c(=S)c2CO1 (centres undefined)	795	1.1% (inactive)	-11.2% (inactive)	97.6	-97% (inactive)	106	-0.422 (inactive)	-4.6e-05 (inactive)	0.00514 (inactive)	9.11% (inactive)	22.9% (inactive)
Cc1ccccc1Cc1c(C)nc2c(C(=O)N3CCN(Cc4ccc5c(c4)OCO5)CC3)cnn2c1C	631	-4.4% (inactive)	19.5% (inactive)	132	-11.8% (inactive)	95.4	-0.415 (inactive)	-1.3e-05 (inactive)	0.00443 (inactive)	10.8% (inactive)	27.9% (inactive)
COCC(=O)Nc1c(C(=O)Nc2ccccc2OC)oc2ccccc12	602	-5.9% (inactive)	11.9% (inactive)	99.1	2.5% (inactive)	60.9	-0.318 (inactive)	1.2e-05 (inactive)	0.00625 (inactive)	-4.76% (inactive)	11.5% (inactive)
CNC(=O)CSc1nnc(-c2ccc(S(=O)(=O)N3CCCC3)cc2)n1-c1cccc(C)c1C	643	-2.4% (inactive)	-15.2% (inactive)	108	-87.7% (inactive)	106	-0.458 (inactive)	-4.2e-05 (inactive)	0.00667 (inactive)	12.2% (inactive)	33.2% (inactive)
O=C(NCC1CCCO1)C1CCCN(Cc2cnn(-c3ccccc3)c2-n2cccc2)C1 (centres undefined)	292	0.8% (inactive)	5.3% (inactive)	86.3	-10.5% (inactive)	92.7	-0.39 (inactive)	3.8e-06 (inactive)	0.0039 (inactive)	-11.1% (inactive)	-10.8% (inactive)
O=C(Nc1nc(-c2ccc(S(=O)(=O)N3CCCC3)cc2)cs1)C1COc2ccccc2O1 (centres undefined)	731	3.6% (inactive)	-24.6% (inactive)	91.5	24% (inactive)	81.4	-0.413 (inactive)	-2.5e-05 (inactive)	0.00956 (active)	7.86% (inactive)	2.65% (inactive)
CC(=O)N(C)C1(c2nnnn2CCOC(=O)Nc2cccc3ccccc23)CCCC1	600	-8.2% (inactive)	31.6% (inactive)	98.9	-99.1% (inactive)	105	-0.61 (inactive)	-5.7e-05 (inactive)	0.00458 (inactive)	13% (inactive)	21.8% (inactive)
CCCCCCC(C)n1[nH]c(=O)c2c(C)cc(=O)[nH]c21 (centres undefined)	675	8.2% (inactive)	-12.3% (inactive)	105	-6.2% (inactive)	91.9	-0.61 (inactive)	-1.7e-05 (inactive)	0.00325 (inactive)	3.89% (inactive)	-2.25% (inactive)
Cc1csc(NC(=O)CSc2nnc(Cc3cccn3C)n2-c2ccc(F)cc2)n1	688	-3.4% (inactive)	12.8% (inactive)	74	-48.6% (inactive)	105	-0.57 (inactive)	2e-05 (inactive)	0.00588 (inactive)	-11.3% (inactive)	8.94% (inactive)
O=S(=O)(Nc1ccccn1)c1ccc(Oc2ccccc2)cc1	248	-6.3% (inactive)	0.4% (inactive)	59.1	-2.9% (inactive)	93.8	-0.598 (inactive)	-1.6e-05 (inactive)	0.0052 (inactive)	16.9% (inactive)	20.6% (inactive)
CC(=O)Nc1cc(N2C(=O)CCC2=O)ccc1Cl	498	3.5% (inactive)	12.7% (inactive)	98.5	10.7% (inactive)	110	-0.509 (inactive)	2.5e-05 (inactive)	0.00539 (inactive)	23% (inactive)	20.8% (inactive)
